Data published in paper PMC8384837, “Expanding the binding specificity for RNA recognition by a PUF domain”.

biological target: PUM1 PUF domain R4-WAS (Homo sapiens, UniProt Q14671 828-1176, N971W;H972A;Q975S); experiment: yeast three-hybrid, YBZ-1, SC-Leu-His + 0.5 mM 3-AT, 4 days; conditions: tags: N-Gal4 AD-HA kept; label: inside an RPR1-promoter hybrid RNA with tandem MS2 sites; ssRNA
Summary of the method: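 Pumilio-1 PUF domain libraries, randomized at the three base-contacting residues of each repeat, were co-expressed with matching RNA elements from a centromeric plasmid in strain YBZ-1, which carries a LexA–MS2 coat fusion and a HIS3 reporter. Transformants grew for four days on SC-Leu (input) or on SC-Leu-His + 0.5 mM 3-AT (selection), and the repeat regions were PCR-amplified and Illumina-sequenced. The interaction score is the log change in variant frequency from input to selection. That logarithm is base 2, with a pseudocount of 1 where a variant was absent.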

Chain of PUM1 PUF domain R4-WAS (Q14671 828-1176 N971W/H972A/Q975S): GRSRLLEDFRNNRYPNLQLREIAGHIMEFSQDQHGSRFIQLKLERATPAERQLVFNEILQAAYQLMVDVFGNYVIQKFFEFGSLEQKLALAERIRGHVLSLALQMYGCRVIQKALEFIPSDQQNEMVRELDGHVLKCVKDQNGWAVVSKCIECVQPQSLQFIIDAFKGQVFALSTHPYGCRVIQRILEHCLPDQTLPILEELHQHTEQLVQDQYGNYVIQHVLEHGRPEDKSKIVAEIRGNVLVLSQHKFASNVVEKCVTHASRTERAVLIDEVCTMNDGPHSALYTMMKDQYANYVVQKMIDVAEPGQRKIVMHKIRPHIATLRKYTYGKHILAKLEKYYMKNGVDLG

Row | Sequence | binding signal
1 | GGCUAGAACUAGUGGAUCCCCCGGCGCCCGGCGGCUCGAGCCCGGGUAAGUGUAAAUAGUCUGCAUGCCGCCGGGCGCCAUGCCUGCAGGUCGACUCUAGAAAACAUG | 2.5 log2 enrichment (interaction score)
2 | GGCUAGAACUAGUGGAUCCCCCGGCGCCCGGCGGCUCGAGCCCGGGUAAGUGUAUAUAGUCUGCAUGCCGCCGGGCGCCAUGCCUGCAGGUCGACUCUAGAAAACAUG | 4.67 log2 enrichment (interaction score)
3 | GGCUAGAACUAGUGGAUCCCCCGGCGCCCGGCGGCUCGAGCCCGGGUAAGUGUACAUAGUCUGCAUGCCGCCGGGCGCCAUGCCUGCAGGUCGACUCUAGAAAACAUG | 3.76 log2 enrichment (interaction score)
